GCN5L2 inh = blocks human GCN5L2 histone acetyltransferase. hit rate 0.21% among 390,000. Q92830. Potency, µM (doses to about 58.9 µM), for inactives: at the top dose activity change, negative = inhibition, usual class: inhibitors. GCN5L2 HAT assay, ThioGlo1 CoA-SH fluorescence. AID 504327; further: on the % scale 0 is the no-effect control and ±100 the full control effect
Target sequence (Q92830 whole entry, looked up): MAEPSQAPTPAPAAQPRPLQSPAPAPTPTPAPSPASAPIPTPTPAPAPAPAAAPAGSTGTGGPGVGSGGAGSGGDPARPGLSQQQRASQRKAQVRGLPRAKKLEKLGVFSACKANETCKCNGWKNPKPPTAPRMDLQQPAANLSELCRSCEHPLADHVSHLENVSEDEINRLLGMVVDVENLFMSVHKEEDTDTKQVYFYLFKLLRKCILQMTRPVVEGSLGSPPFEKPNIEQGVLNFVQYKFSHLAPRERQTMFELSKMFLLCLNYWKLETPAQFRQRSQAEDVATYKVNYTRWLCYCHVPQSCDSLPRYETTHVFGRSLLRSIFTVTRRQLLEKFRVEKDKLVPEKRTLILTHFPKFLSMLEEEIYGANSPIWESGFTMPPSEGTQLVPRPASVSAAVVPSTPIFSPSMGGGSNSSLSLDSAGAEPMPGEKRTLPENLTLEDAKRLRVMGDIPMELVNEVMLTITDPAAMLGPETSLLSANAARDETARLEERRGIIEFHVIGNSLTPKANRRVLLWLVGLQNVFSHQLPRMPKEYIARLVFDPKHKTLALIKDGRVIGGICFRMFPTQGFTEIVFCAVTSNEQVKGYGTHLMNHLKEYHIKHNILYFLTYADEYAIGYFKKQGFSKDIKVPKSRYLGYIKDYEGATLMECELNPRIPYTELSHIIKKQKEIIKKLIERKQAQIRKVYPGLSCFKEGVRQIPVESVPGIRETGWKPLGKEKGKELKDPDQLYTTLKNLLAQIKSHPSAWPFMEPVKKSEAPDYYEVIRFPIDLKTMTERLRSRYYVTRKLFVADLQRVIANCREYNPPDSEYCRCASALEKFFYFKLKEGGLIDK
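Preincubate 20nM GCN5L2 with compound 15 min, RT → add 50uM ThioGlo1 + 75uM H3(1-25) + 70uM acetyl-CoA → read fluorescence 0 and 20 min. Primary qHTS; fluorescent artifacts likely.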
GLS inhibitor = inhibitors of human glutaminase (GLS); O94925; GLS enzymatic activity, qHTS titration; Potency, µM (doses to about 45.5 µM), without a hit: at the highest dose activity change, negative = inhibition, actives largely listed as inhibitors; hit rate 0.21% among 410,000; AID 624170; further: on the % scale 0 is the no-effect control and ±100 the full control effect
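hKGA in 45 mM KH2PO4 pH 8.2, 0.02% Tween-20 with pin-transferred compounds; 1 mM L-glutamine (stock) plus glutamate oxidase/HRP/Amplex Red coupling added. Fluorescence read initially and after 30 min at RT.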
PKM2 act = activators of human pyruvate kinase M2 | hit rate 0.34% among 260,000 | purified PKM2, Kinase-Glo ATP luminescence, activation; response scale: 0% is enzyme alone, no compound | Potency, µM (titrated, usually from 57.5 µM), inactives show at the highest dose activation, most hits filed as activators | AID 1631 | P14618; further: on the % scale 0 is the no-effect control and ±100 the full control effect; nearly all actives have a fitted effect of over 55% in size
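ATP formation by purified human PK-M2, quantified via coupled luciferase luminescence after 1 h at room temperature with 0.1 mM ADP and 0.5 mM PEP final.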
Mito fusion yeast = blocks mitochondrial division or promotes mitochondrial fusion | AID 485298 | S. cerevisiae fusion-defective mutant growth rescue, CellTiterGlo 48 h | hit rate 0.23% among 320,000 | Potency, µM (titrated, usually from 46.1 µM), inactives show at the top dose growth rescue (activation), actives largely listed as activators; further: % of control where 0% means no effect; nearly all actives have a fitted effect of over 45% in size
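Compounds are tested for their ability to restore growth of mitochondrial fusion-defective yeast strains at non-permissive 37C in YPEG medium over 48 hours. Viability is quantified by luciferase luminescence.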
VDR inhibitor = inhibitors of human vitamin D receptor | hit rate 0.93% among 400,000 | P11473 | Potency, µM, without a hit: max response, negative = inhibition, hits mostly inhibitors | VDR-SRC2-3 peptide fluorescence polarization, 2 h; further: on the % scale 0 is the no-effect control and ±100 the full control effect
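Fluorescence polarization assay measuring small-molecule disruption of VDR binding to the coregulator peptide SRC2-3. Compounds were pin-transferred (23 nl) into the reagent mix and incubated 2 h at room temperature before reading.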
PLK1 PBD block = blocks phosphopeptide binding to human PLK1 polo-box domain. P53350. Potency, µM, for the others: max response, negative = inhibition, usual class: inhibitors. AID 720504. hit rate 2.8% among 360,000. Plk1 PBD binding of FITC phosphopeptide, fluorescence polarization; further: series mostly up to about 57 µM; on the % scale 0 is the no-effect control and ±100 the full control effect; nearly all actives have a fitted effect of over 65% in size
The depositor's hits bear a star; ? = inconclusive; nt = no result given; ! = not active in a repeat; [ ] = remark or other dose. Hits are enriched below; roughly 3.4% of the tested compounds scored in any of these assays. The call rests on the fitted dose curve; in most records, active means well fitted curve in the direction sought with a large enough effect; inconclusive means small, poorly fitted or top-dose-only effect, or another doubt; inactive means no such curve, though single readings can be large; an effect the other way counts as inactive or inconclusive. Potency means the concentration at half of the fitted maximal effect.

SMILES	GCN5L2 inh	GLS inhibitor	PKM2 act	Mito fusion yeast	VDR inhibitor	PLK1 PBD block
CCn1ncc(Br)c1C(=O)Nc1ccc(C(C)C)cc1	16.1%	12.2%	nt	4.9%	-5.2%	-17.7%
Cc1ccc2occ(/C=N/NC(=O)c3ccccc3O)c(=O)c2c1	2.6%	11.3%	-6.1%	-1.6%	10.6%	-10.4%
CNC(=S)N/N=C/c1ccc(C(C)C)cc1	nt	?	nt	nt	-12.4%	2.99µM*
CC(/C=C1\SC(=S)N(NS(=O)(=O)c2ccc(C)cc2)C1=O)=C\c1ccccc1	?	12.2%	2.4%	7.1%	?	18.9µM*
COc1ccc(C(=O)NCc2ccccc2CN2CCCC2)cc1S(=O)(=O)N1CCOCC1	-4.1%	-5.0%	nt	-1.3%	2.9%	-2.3%
N#CC(C#N)=C1C=CC=CN1/C(=C\c1ccco1)C(=O)c1ccc(Br)cc1	6.8%	2.5%	24.3%	-21.8%	10µM*	2.99µM*
OC(c1ccccc1)(c1ccccc1)c1nccc2ccccc12	nt	-0.7%	nt	nt	-12.9%	-2.9%
CCN(CC)C(=O)c1sc2[nH]c(=S)n(-c3ccccc3)c(=O)c2c1C	-15.9%	-7.9%	7.1%	0.1%	0.1%	-17.0%
N#Cc1nc(-c2ccc(F)cc2)oc1N1CCCCC1	5.3%	-5.1%	nt	-10.7%	-7.6%	4.9%
CC(=O)N1C(=O)/C(=C2\SC(=S)N(NS(=O)(=O)c3ccc(C)cc3)C2=O)c2ccccc21	-8.2%	16.1%	-0.7%	2.5%	2.0%	16.8µM*
Cc1ccc(CNC(=O)c2coc(=O)c3ccccc23)o1	-0.9%	5.4%	12.6µM*	-1.3%	-15.4%	-16.4%
CCOC(=O)c1sc(N2C(=O)C(O)=C(C(=O)c3ccc(C)o3)C2c2cccc([N+](=O)[O-])c2)nc1C (stereo not given)	?	-0.8%	8.8%	-3.3%	?	23.8µM*
O=Cc1c(NCCN2CCCC2)c2ccccc2[nH]c1=O	-1.1%	-9.9%	-15.2%	2.2%	-4.6%	-9.1%
CN(C)S(=O)(=O)N1CCC(Oc2ccc(C(=O)NC3CCCCC3)cc2)CC1	-0.5%	0.4%	3.9%	-2.9%	1.0%	-12.8%
Cc1ccc(S(=O)(=O)N2CCN(C(=O)CSc3nncs3)CC2)cc1	-10.9%	0.0%	17.8µM*	8.0%	6.5%	-13.9%
COc1ccc2nc(C)cc(SCC(=O)N/N=C/c3ccc(O)c(O)c3)c2c1	-3.8%	?	25.1µM*	2.2%	15.6%	-5.4%
Cc1ccc2c(n1)Oc1ccc(C(C)C(=O)OCC(=O)N(C)C)cc1C2 (stereo not given)	nt	14.8%	nt	nt	nt	nt
Cc1ccc(S(=O)(=O)/C=C/C#N)cc1	22.4µM*!	nt	nt	-68.9%	11.2µM*	nt
CCOC(=O)CC1(NC(=O)C2CCC(=O)N(Cc3ccccc3F)C2)CCCCC1 (stereo not given)	-1.3%	16.8%	nt	5.8%	?	26.7µM*
CC(=O)c1cnc(-c2ccccn2)s1	-9.8%	?	1.1%	0.7%	-29.5%	21.2µM*
Cc1cccc(NC(=O)CNC(=O)COc2cc(F)ccc2[N+](=O)[O-])c1C	-3.7%	-13.1%	-42.8%	-0.8%	?	15µM*
COc1ccc(C=C2C(=O)c3ccccc3C2=O)cc1O	-6.5%	2.7%	-26.0%	13.3%	-6.7%	18.9µM*
CN1CCN(C(=S)Nc2ccc(S(N)(=O)=O)cc2)CC1	-5.7%	10.9%	-3.1%	-1.3%	-15.9%	26.7µM*
CCn1cc([N+](=O)[O-])c(C(=O)N2N=C(c3ccc(Cl)c(Cl)c3)CC2c2ccccc2O)n1 (stereo not given)	-11.0%	13.9%	22.4µM*	0.0%	6.9%	4.9%
NC(=O)CC(NC(=S)NCc1ccccc1)C(=O)O (stereo not given)	82.6%	1.8%	1.2%	12.3%	-5.9%	21.2µM*
SMILES	GCN5L2 inh	GLS inhibitor	PKM2 act	Mito fusion yeast	VDR inhibitor	PLK1 PBD block
O=C(c1cccc(S(=O)(=O)N2CCCCC2)c1)N1CCN(c2ccccc2)CC1	1.4%	13.2%	-5.9%	3.5%	-11.9%	-4.8%
O=C(NCCCN1CCN(CCCNC(=O)c2ccccc2F)CC1)c1ccccc1F	0.9%	7.5%	-3.5%	-5.3%	3.4%	0.3%
O=C(COC(=O)c1ccccc1Nc1ccccc1)Nc1ccccc1	0.3%	2.7%	-4.9%	-1.2%	-0.3%	-7.3%
COc1cc2c(c(OC)c1OC)-c1c(cc3c(c1O)OCO3)C[C@@H](C)[C@@H](C)C2	13.4%	1.9%	-1.0%	17.8µM*	-12.3%	-0.3%
CN(C)Cc1ccccc1-c1nc(NC2CCNCC2)c2ccccc2n1	-6.4%	nt	nt	nt	0.8%	nt
Cc1cc(=O)[nH]c(SCC(=O)NC(c2ccccc2)c2ccccc2)n1	-2.8%	-15.9%	3.4%	-2.0%	-10.0%	-13.2%
CCc1ccccc1NC(=O)CN(C)Cc1c(O)ccc2ccccc12	-7.5%	-16.5%	15.8%	0.2%	?	11.9µM*
CCCC(=O)OCCNc1cc(SCc2ccco2)c2nonc2c1[N+](=O)[O-]	-3.2%	3.3%	?	16.1%	?	?
O=C(CS(=O)(=O)Cc1ccccc1)N1CCN(Cc2ccc3c(c2)OCO3)CC1	-14.0%	-13.3%	6.7%	-4.5%	?	26.7µM*
COc1cc(C(=S)N2CCOCC2)cc(OC)c1OS(=O)(=O)c1ccc(Cl)cc1	-9.5%	-7.7%	-0.2%	-1.4%	89.1µM*	13.4µM*
CCOC(=O)c1c(C)[nH]c(C)c1S(=O)(=O)N(C)CC(=O)N1CCN(c2ccc(OC)cc2)CC1	-7.5%	44.6%	nt	0.8%	5.5%	-4.3%
CSc1sc2ccccc2[n+]1CCCS(=O)(=O)[O-]	-6.3%	15.6%	0.2%	1.8%	35.5µM*	?
CCCCCC(O)(CCN1CCCCC1)c1ccc(OCC)cc1 (stereo not given)	-1.3%	-11.1%	-15.5%	-6.2%[9.22 µM]	?	16.8µM*
Cc1cc(-n2c(C)cc(C(=O)CSc3nnnn3-c3ccccc3)c2C)no1	-6.9%	-9.7%	4.3%	5.7%	10.0%	2.3%
CC1=CC(=O)C2=C(C)CC[C@H]3[C@H](C)C(=O)O[C@@H]3C12 (stereo not given in full)	19.1%	nt	nt	nt	4.1%	nt
CCCc1cc(=O)[nH]c(SCC(=O)N2CCN(c3ccccc3)CC2)n1	-2.7%	-7.0%	-1.6%	3.6%	6.3%	0.1%
Cc1nc2ccc(NC(=O)CCS(=O)(=O)c3ccc(Cl)cc3)cc2s1	1.8%	-0.3%	-4.2%	0.6%	?	16.8µM*
Cc1ccc(CC(=O)NCCCc2ccccc2)cc1	-20.3%	9.6%	4.2%	0.3%	11.7%	-8.5%
Cc1ccc(CNCC(=O)Nc2ccc(N3CCOCC3)cc2)cc1	-23.7%	9.6%	-7.6%	-1.5%	-1.0%	-0.5%
Cn1c(NCCCCO)nc2c1c(=O)n(Cc1ccc(Cl)cc1)c(=O)n2C	3.5%	12.6µM*	nt	nt	-0.1%	nt
CN(c1ccc(C(=O)N2CCN(c3ccc(F)cc3)CC2)cc1)S(C)(=O)=O	-12.1%	-15.6%	-5.3%	-4.5%	-17.6%	3.36µM*
O=C1C=CC(=O)c2c(O)c(N3CCN(CCOCCO)CC3)c(Br)c(O)c21	nt	4.2%	nt	nt	?	?

Screens (PubChem)
